# Data from PubChem BioAssay (NCATS).
# Results filed as inconclusive are left out. Values without a mark were called inactive. Activity calls are given as the source filed them. Calls come from the whole dose curve; as a rule, active = well fitted inhibition curve with a large enough effect; inconclusive = small, poorly fitted or top-dose-only effect; inactive = flat fitted curve, though single readings scatter.
# Assay: P-glycoprotein substrates identified in KB-8-5-11 adenocarcinoma cell line, qHTS therapeutic library screen (AID 1346987); note: nearly all actives have a fitted effect of over 65% in size
# Conditions: KB-8-5-11 (P-gp overexpressing) viability, CellTiter-Glo, 72 h; series mostly up to 44.5 µM; activity change, negative = cytotoxicity: at the top concentration
# Method in brief: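 KB-8-5-11: colchicine-selected sub-line of KB-3-1 over-expressing P-gp; assay medium lacked colchicine. 72 h drug exposure at 37 degree C, CellTiter-Glo.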
# % is set by controls: 0 for no effect and ±100 for the full control effect; potency is the fitted concentration of half-maximal effect.
Structure (SMILES),"activity change, negative = cytotoxicity",outcome,Potency
CC1CCC(=O)CC(O)C(O)CC(=O)O1 (stereo unspecified),7.38%,–,–
CCCC1=CC2=C(CO1)C(=O)C(C)(OC(=O)c1c(C)cc(OC)cc1O)C(O)C2 (stereo unspecified),-1.99% [at 17.3 µM],–,–
CC1=C(C)C(=O)OC(C(C)(O)C2CCC3C4CC=C5CC(OC6OC(COC7OC(CO)C(O)C(O)C7O)C(O)C(O)C6O)CC(O)C5(C)C4CCC32C)C1 (stereo unspecified),–,inactive [at 17.3 µM],–
CC(=O)[C@@H]1CC[C@]2(C(=O)O)CC[C@]3(C)C(CCC4[C@@]5(C)CC[C@H](O)C(C)(C)C5CC[C@]43C)C12 (stereo partly specified),–,inactive [at 17.3 µM],–
C=C1CCC2C(C)(C)CC(=O)CC2(C)C1CCC(C)CCOC(C)=O (stereo unspecified),0.616%,–,–
NCCOCCOCCNC(=O)Cc1ccc(Nc2nc(NCc3ccc(F)cc3)nc(NCC3CCCCC3)n2)cc1,–,inactive,–
c1ccc(Nc2nc3c(s2)CCCc2[nH]ncc2-3)nc1,2.92%,–,–
O=C(/C=C/c1ccc(O)cc1)OC[C@]12O[C@H]1[C@@H](O)[C@@H]1C=CO[C@@H](O[C@@H]3O[C@H](CO)[C@@H](O)[C@H](O)[C@H]3O)[C@@H]12,–,inactive [at 17.3 µM],–
NCc1ccc(OCCCc2sc(-c3ccc4c(c3)/C(=N/Nc3nc5ccccc5s3)CCC4)nc2C(=O)O)cc1,-26.6%,–,–
COc1cc(N2CCC(O)CC2)ccc1Nc1cc(Nc2ccccc2S(=O)(=O)C(C)C)c2cc[nH]c2n1,–,–,11.4 µM (active)
CC1(CO)CC[C@]2(C(=O)O[C@@H]3O[C@H](CO)[C@@H](O)[C@H](O)[C@H]3O)CC[C@]3(C)C(=CCC4[C@@]5(C)C[C@H](O)[C@H](O[C@@H]6OC[C@@H](O)[C@H](O)[C@H]6O)[C@@](C)(CO)C5CC[C@]43C)C2C1 (stereo partly specified),–,inactive [at 9.29 µM],–
